The campaign covered roughly 310,000 compounds. About 14,000 (4.5%) showed an effect of 50% or more. The effect is printed as a negative number. The entries come from a sample that favours strong results as a whole.
Target: human ether-à-go-go-related gene (hERG) potassium channel (human, UniProt Q12809)
Assay: primary screen, population patch clamp on CHO cells stably expressing hERG; higher = less effect of the substance
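Note: peak tail current of the secondary pulse compared with the same well before compound.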

human ether-à-go-go-related gene (hERG) potassium channel, sequence (Q12809 whole entry, looked up): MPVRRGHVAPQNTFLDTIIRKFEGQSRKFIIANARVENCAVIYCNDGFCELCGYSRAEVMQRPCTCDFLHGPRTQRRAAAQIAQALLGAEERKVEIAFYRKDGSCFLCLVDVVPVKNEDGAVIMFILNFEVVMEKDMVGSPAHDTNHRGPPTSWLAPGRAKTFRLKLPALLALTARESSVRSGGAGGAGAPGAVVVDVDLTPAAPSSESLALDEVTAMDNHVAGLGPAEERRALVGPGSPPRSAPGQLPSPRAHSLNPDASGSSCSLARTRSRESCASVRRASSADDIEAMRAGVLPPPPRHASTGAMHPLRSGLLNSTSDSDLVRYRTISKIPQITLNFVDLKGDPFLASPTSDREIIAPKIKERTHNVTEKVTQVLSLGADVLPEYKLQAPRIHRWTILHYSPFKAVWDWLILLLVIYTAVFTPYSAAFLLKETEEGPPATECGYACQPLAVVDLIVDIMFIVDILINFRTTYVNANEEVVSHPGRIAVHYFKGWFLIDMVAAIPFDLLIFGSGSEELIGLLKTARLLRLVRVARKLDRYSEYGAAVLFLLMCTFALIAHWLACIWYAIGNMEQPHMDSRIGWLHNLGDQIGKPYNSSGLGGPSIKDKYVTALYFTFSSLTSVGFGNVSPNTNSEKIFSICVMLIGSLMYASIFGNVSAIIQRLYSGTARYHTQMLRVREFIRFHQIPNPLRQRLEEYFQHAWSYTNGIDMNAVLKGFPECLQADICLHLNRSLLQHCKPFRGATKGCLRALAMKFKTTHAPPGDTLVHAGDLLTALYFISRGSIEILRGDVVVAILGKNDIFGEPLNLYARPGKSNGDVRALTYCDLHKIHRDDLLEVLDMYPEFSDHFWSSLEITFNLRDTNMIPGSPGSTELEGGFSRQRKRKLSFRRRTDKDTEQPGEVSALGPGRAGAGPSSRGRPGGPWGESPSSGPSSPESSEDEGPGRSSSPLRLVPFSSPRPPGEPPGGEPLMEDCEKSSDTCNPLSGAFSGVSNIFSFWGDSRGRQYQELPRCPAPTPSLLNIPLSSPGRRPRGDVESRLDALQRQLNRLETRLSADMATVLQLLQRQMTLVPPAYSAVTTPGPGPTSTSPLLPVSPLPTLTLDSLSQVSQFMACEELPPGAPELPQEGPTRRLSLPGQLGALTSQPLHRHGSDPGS

| SMILES | hERG current change (%, negative = inhibition) at 10uM |
| --- | --- |
| O=C(CSc1oc(-c2ccco2)nc1S(=O)(=O)c1ccc(Cl)cc1)NCC1CCCO1 (centres unmarked) | -41.3% |
| CC(C)(OC(=O)NC(=O)C(F)(F)F)C(C)(C)OC(=O)NC(=O)C(F)(F)F | 31.4% |
| Cc1ccccc1N1CCN(Cc2ccc3c(c2)OCO3)CC1 | -31.2% |
| Cc1ccc(CNC(=O)c2ccccc2NC(=O)CN2CC(C)OC(C)C2)cc1 (centres unmarked) | -13.2% |
| c1ccc(-c2nc(N3CCOCC3)c3ccccc3n2)nc1 | -15.9% |
| Cc1ccc(CNC(=O)C23CN(Cc4ccccc4)CC2C(c2cccc([N+](=O)[O-])c2)=NO3)cc1 (centres unmarked) | -0.125% |
| Cc1onc(-c2ccccc2Cl)c1C(=O)Nc1nnc(-c2ccc(Cl)cc2Cl)s1 | 17% |
| O=S(=O)(NCC(c1cccnc1)N1CCN(c2ccc(F)cc2)CC1)c1ccccc1 (centres unmarked) | -53.2% |
| Cc1ccc(N2C(=O)CC(C)CC2=O)cc1 | 21.2% |
| O=C(NCc1ccccc1)C1=C[C@H](c2csc3ccccc23)C[C@H](OCCCCO)O1 | -12.5% |
| COc1ccc(C)cc1-n1nnnc1SCc1cn2ccsc2n1 | -28.7% |
| c1ccc2c(CSCCc3ccncc3)cccc2c1 | -17.6% |
| O=C(c1ccco1)N1CCN(C(=O)c2ccc(-c3cccc(C(F)(F)F)c3)o2)CC1 | -79.9% |
| CC1CC(C)CN(CCCNC(=O)C2CCN(c3nnc(-n4cccc4)s3)CC2)C1 (centres unmarked) | -28.3% |
| CCCCn1c(CN2CCN(C)CC2)nc2ccccc21 | -67.1% |
| COC(=O)COc1ccc(S(=O)(=O)Nc2ccc(NC(C)=O)cc2)cc1C | 19.8% |
| C=CCn1c(O)c(C(C)=NCCCN(C)C)c(=O)[nH]c1=O | 5.49% |
| O=C(N/N=C/c1c(O)ccc2ccccc12)c1cccnc1 | 7.7% |
| CNc1ccc(Cl)cc1C(N)=O | 26.1% |
| COc1ccc(OC)c(NC(=O)COC(=O)Cn2nnc(-c3ccccc3)n2)c1 | 2.66% |
| CCCCN(CCCC)CCCNC(=O)CN1C(=O)COc2ccc(S(=O)(=O)N3CCC(C)CC3)cc21 | -74.8% |

| SMILES | hERG current change (%, negative = inhibition) at 10uM |
| --- | --- |
| Cc1cccc(C(=O)Nc2ccccc2NC(=O)c2cccc(C)c2)c1 | 8.24% |
| CC(C)(C)CN1CCNC(=O)C1CC(=O)NCCc1ccccc1F (centres unmarked) | 4.25% |
| Cc1ccc2c(c1)[C@@H]1CN(C)CC[C@@H]1N2S(=O)(=O)c1ccc(F)cc1.Cl | -29.1% |
| COc1cccc(C2CC(c3cccs3)=NN2S(C)(=O)=O)c1OC (centres unmarked) | 7.29% |
| O=C(COC(=O)c1cccc2ccccc12)NCCCc1ccccc1 | 0.562% |
| CSc1nc(N2CCN(C)CC2)c2ccccc2n1 | -49.1% |
| CN(c1ccccc1C(=O)Nc1cccc(Br)c1)S(=O)(=O)c1ccccc1 | -5.01% |
| O=C(NCc1ccc(F)cc1)c1ccc(N2CCOCC2)c([N+](=O)[O-])c1 | -39.6% |
| CNC(=O)CSc1nnnn1-c1ccc(C)cc1C | 7.63% |
| COc1ccc(CN2CCC(Oc3cc(C(=O)NC4CC4)ccc3OC)CC2)c(O)c1 | -77.3% |
| Oc1c(CN2CCOCC2)cc(-c2ccccc2)cc1CN1CCOCC1 | -12.7% |
| CC(C)(C)/C=N/NC(=O)CNC(=O)c1ccc2c(c1)OCCO2 | 15.6% |
| O=C(Nc1ccccc1)OCCOc1ccccc1 | -17.8% |
| COc1ccc(-n2c(Cc3cccn3C)nnc2SCC(=O)Nc2ccc(C)cc2)cc1 | -26.4% |
| Cc1ccccc1NC(=S)N(CCN(C)C)C(C)c1ccccn1 (centres unmarked) | -8.78% |
| COc1ccc(-c2noc(C3CCCN(C(=O)c4cccs4)C3)n2)cc1 (centres unmarked) | -21.1% |
| Cc1cccc(/C=N/NC(=O)c2cccc(NC(=O)c3ccccc3)c2)n1 | 0.172% |
| Cc1sc2ncnc(NCC3CCCO3)c2c1C.Cl (centres unmarked) | -1.4% |
| CCOc1ccc(CN2CCCC(N3CCN(c4ccc(OC)cc4)CC3)C2)cc1 (centres unmarked) | -64% |
| O=C(CNC(=O)c1ccccc1)NCCc1ccc(O)c(O)c1 | 1.15% |
